# Mcl1 Noxa PPI – disrupts binding of human Mcl-1 to Noxa peptide | TR-FRET Mcl-1/Noxa peptide binding, 2 h | inhibition, % at 21.7 µM | 220,000 tested, 1.5% active;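 active means compounds that cut the protein-peptide binding signal by more than 50% relative to plate controls in a single-dose test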;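 further: His-tagged Mcl-1 with rhodamine Noxa BH3 peptide and terbium anti-His antibody; 0% = Mcl-1 plus Noxa peptide wells and 100% = peptide-only wells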
# Bim-Mcl-1 – human Bim-Mcl-1 interaction inhibition; Q07820; Bead-based flow cytometry, Bim peptide-Mcl-1 binding; inhibition, % at 10 µM; 190,000 tested, 0.1% active; AID 1009; in the data active means inhibition above about 40%;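 further: 0% = no compound tracer wells and 100% = peptide blocker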
# Pf gametocyte – inhibitors of late stage P. falciparum gametocyte viability. P. falciparum stage V gametocytes, ATP luminescence, 24 h. inhibition, % at 10.9 µM. 150,000 tested, 0.065% active. AID 743093;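 active means inhibition above the mean plus 3 SD of compounds within the control limits, set per campaign, cut at about 38% in these data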;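 further: 0% = DMSO wells and 100% = medium only without gametocytes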
# 14-3-3 Bad inh – disrupts binding of bovine 14-3-3 zeta to phospho-Bad peptide; P63103; AID 781; TR-FRET 14-3-3zeta/Dy647-pBad peptide displacement, 1 h; inhibition, % at 21.7 µM; 220,000 tested, 0.71% active;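 active means inhibition above about 70%, limit read from the data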;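 further: 0% = full 14-3-3 plus peptide FRET controls and 100% = background without 14-3-3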
# Mcl1 Bid PPI – disrupts binding of human Mcl-1 to Bid peptide; TR-FRET Mcl-1/Bid-Dy647 peptide binding, 1536-well; inhibition, % at 21.7 µM; Q07820; 220,000 tested, 0.97% active; AID 1021;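 active means compounds that cut the binding signal by more than half at the single screening dose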;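 further: His-tagged Mcl-1 with europium anti-His antibody binding Bid BH3 peptide; 0% = Mcl-1 plus peptide wells and 100% = peptide-only wells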
# eIF4E 4G PPI – eIF4E/eIF4G interaction inhibition in translation initiation; P63073+Q04637; TR-FRET eIF4E-eIF4GI(517-606) binding, 2 h; inhibition, % at 21.7 µM; 220,000 tested, 0.37% active; AID 782;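 active means inhibition above about 30%, limit read from the data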;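 further: 0% = full FRET control wells and 100% = background wells lacking eIF4GI fragment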
# Target sequence (P63073 whole entry, looked up, the tested form may be a part): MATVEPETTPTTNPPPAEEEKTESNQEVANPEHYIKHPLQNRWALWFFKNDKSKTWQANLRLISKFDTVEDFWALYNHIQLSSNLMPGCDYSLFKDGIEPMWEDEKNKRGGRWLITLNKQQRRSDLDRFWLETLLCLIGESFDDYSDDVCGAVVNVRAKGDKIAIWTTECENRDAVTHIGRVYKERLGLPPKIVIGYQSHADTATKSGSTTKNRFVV
# Target sequence (Q04637 whole entry, looked up, the tested form may be a part): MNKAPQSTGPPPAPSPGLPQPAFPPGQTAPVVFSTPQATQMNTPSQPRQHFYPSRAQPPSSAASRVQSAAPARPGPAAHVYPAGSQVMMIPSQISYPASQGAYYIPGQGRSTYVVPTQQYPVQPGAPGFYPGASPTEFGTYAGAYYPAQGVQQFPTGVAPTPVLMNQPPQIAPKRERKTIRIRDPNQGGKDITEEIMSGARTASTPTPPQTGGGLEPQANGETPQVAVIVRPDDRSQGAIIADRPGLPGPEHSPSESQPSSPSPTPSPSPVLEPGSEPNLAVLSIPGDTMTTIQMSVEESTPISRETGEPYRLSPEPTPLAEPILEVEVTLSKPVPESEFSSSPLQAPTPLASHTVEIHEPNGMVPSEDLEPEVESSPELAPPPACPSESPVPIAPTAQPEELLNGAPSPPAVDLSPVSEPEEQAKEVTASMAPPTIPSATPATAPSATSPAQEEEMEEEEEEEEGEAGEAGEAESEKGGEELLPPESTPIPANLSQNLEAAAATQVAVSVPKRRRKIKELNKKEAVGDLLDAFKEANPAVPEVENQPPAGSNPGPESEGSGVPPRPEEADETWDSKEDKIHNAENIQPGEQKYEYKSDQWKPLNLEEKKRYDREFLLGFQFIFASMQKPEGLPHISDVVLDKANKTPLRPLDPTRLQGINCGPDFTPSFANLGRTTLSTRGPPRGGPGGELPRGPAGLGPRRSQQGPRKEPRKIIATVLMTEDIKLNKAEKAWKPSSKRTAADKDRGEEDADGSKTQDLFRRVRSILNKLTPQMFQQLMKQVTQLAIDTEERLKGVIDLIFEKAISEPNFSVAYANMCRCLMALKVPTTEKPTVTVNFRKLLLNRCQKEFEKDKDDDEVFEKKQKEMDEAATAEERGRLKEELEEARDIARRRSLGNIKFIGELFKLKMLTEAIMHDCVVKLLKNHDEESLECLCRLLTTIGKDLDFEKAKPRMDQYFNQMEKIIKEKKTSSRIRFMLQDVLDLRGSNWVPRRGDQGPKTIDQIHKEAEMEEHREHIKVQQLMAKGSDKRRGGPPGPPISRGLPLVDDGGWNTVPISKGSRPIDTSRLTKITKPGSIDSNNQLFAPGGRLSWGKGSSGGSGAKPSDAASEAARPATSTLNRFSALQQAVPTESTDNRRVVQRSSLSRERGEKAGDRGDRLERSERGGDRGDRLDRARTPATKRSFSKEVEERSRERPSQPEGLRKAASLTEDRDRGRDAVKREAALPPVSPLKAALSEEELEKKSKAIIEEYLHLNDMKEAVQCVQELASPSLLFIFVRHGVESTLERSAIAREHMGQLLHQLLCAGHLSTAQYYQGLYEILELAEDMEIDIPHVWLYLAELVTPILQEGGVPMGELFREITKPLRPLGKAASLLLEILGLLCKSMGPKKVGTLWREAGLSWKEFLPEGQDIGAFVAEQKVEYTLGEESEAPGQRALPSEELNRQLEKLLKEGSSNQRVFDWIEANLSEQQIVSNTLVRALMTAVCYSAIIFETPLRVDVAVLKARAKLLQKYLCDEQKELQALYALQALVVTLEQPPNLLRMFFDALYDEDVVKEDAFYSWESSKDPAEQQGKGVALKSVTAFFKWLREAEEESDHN
# Numbers without * were called inactive; / = not tested or not shown; [ ] = dose if it differs, or a comment. Only some compounds are listed: those with a hit (about 2.7% of all), similar ones and a draw of the others.
SMILES,Mcl1 Noxa PPI,Bim-Mcl-1,Pf gametocyte,14-3-3 Bad inh,Mcl1 Bid PPI,eIF4E 4G PPI
CC1=C(C#N)C(=O)NC(=O)/C1=C\c1ccc(-c2cc(C)c(C)cc2[N+](=O)[O-])o1,100*,1,7,64,92*,48*
O=[N+]([O-])c1ccc2[nH]c(O)c(N=NC(=S)Nc3cccnc3)c2c1,100*,/,5,33,26,-13
CCOc1ccc(NC(=O)COn2nnc3ccc(S(=O)(=O)N4CCOCC4)cc32)cc1,71*,-1,15,-2,-10,-6
O=C(CCSCCC(=O)NCC1CCCO1)NCC1CCCO1 (configuration not stated),3,0,/,12,-37,1
COc1ccc(-c2cc(C(=O)NCC3CCCO3)c3cc(C)ccc3n2)cc1 (configuration not stated),17,3,-15,77*,-17,2
O=C(Cc1cccs1)Nc1nnc(-c2ccncc2)s1,12,0,-2,2,-1,15
CCCn1c(C)cc(C(=O)COC(=O)CN=C2NS(=O)(=O)c3ccccc32)c1C,7,-1,-2,-23,-60,-2
CCOc1ccc(S(=O)(=O)Nc2cc(SCC(=O)O)c(O)c3ccccc23)cc1,/,/,13,/,/,/
Cc1ccc(C)c(N/N=C2\CCCNC2=O)c1,8,-7,/,8,-53,10
CCOc1ccc(N/C(=C(/C(Cl)=C(Cl)Cl)[N+](=O)[O-])n2cncn2)cc1,38,6,/,67,77*,4
CCOC(=O)c1cccc(NC(=O)CCNS(=O)(=O)c2ccc3c(c2)CCN3C(=O)CC)c1,21,-4,/,3,70*,4
O=C(CSc1nnc2c3ccccc3c3ccccc3c2n1)Nc1ccccc1F,61*,7,/,6,4,-2
Cc1nn(-c2ccccc2)c2sc(-c3n[nH]c(=S)o3)cc12,67*,5,-13,3,-16,12
CC(=O)Nc1ccc(S(=O)(=O)NC2(C(F)(F)F)C(=O)Nc3c2c(=O)n(C)c(=O)n3C)cc1 (configuration not stated),52*,0,/,9,-129,6
O=c1c2c([N+](=O)[O-])cc([N+](=O)[O-])cc2sn1-c1ccc(Br)cc1,91*,-16,/,51,31,33*[fluorescence artefact?]
O=C(/C=C/c1ccco1)Nc1nnc(-c2ccco2)s1,7,-2,/,0,-35,0
CCOC(=O)Cc1csc(NC(=O)Cc2ccc(Cl)cc2)n1,2,/,-7,-8,55*,-6
O=C1c2cccc3cccc(c23)C(=O)N1c1ccc2ncccc2c1,-13,6,/,74*,8,6
CCN(CC)c1ccc(CNc2nc3ccccc3n2C)cc1,11,/,-21,1,97*,-2
CCn1c(C)cc(/C=C2\NC(=O)N(CC(=O)Nc3cccc(C)c3)C2=O)c1C,33,0,/,66,33,-10
Cc1nc(SCC(=O)NC(=O)NC(C)C)nc(C)c1C,64*,0,-7,-3,-15,4
CCc1cc2c(=O)oc(-c3ccc(F)cc3)nc2s1,/,/,3,/,/,/
COc1ccc([C@H]2CC(=O)C=C(c3ccc(F)cc3OCc3ccccc3)C2)cc1OC,/,/,13,/,/,/
O=C(O)/C=C/C(=O)Nc1ccc(Oc2ccc(NC(=O)/C=C/C(=O)O)cc2)cc1,66*,0,/,11,-21,13
COC(=O)c1cccc(OCC(O)Cn2ccnc2)c1 (configuration not stated),9,-1,-16,-3,91*,4
SMILES,Mcl1 Noxa PPI,Bim-Mcl-1,Pf gametocyte,14-3-3 Bad inh,Mcl1 Bid PPI,eIF4E 4G PPI
NC(=O)C1(C(N)=O)OC1c1ccc(Cl)c(Cl)c1 (configuration not stated),4,/,12,3,-2,-1
COc1ccc2[nH]c3c(=O)n(CCc4ccccc4)cnc3c2c1,6,/,10,0,2,0
O=C(c1cccnc1)N1CCN(Cc2cccc(Br)c2)CC1,27,0,/,71*,19,-1
CC(C)C(c1nnnn1CCc1ccccc1)N1CCSCC1 (configuration not stated),-7,-4,31,-12,-16,-4
O=C1Nc2ccccc2/C1=C/c1cnc(-c2ccccc2)[nH]1,65*,/,2,58,9,-60
O=C(/C=C/c1ccco1)Nc1cccc(NC(=O)/C=C/c2ccco2)n1,72*,-3,14,-21,-67,4
COc1cc(Cl)ccc1NC(=O)COc1ccccc1C(=O)NN,4,0,10,1,-4,2
Cc1cc(C(=O)O)ccc1-n1c(C)ccc1C,78*,2,/,0,57*,7
Cc1ccc(/C=C2\SC(=S)N(C(Cc3ccccc3)C(=O)O)C2=O)cc1 (configuration not stated),23,0,/,-13,20,-1
COc1ccc([C@@H]2CC=C(C(=O)O)CN2S(=O)(=O)c2ccc(C)cc2)cc1OC,/,/,-29,/,/,/
CN1c2ccccc2C(=O)NC1c1ccc([N+](=O)[O-])s1 (configuration not stated),9,/,-22,-2,-6,1
CCc1ccc(NC(=O)CC2C(=O)N(c3ccc(C)cc3)C(=O)N2C2CC2)cc1 (configuration not stated),-2,0,-24,7,3,1
COC(=O)c1sc(N2CCN(c3ccc(Cl)cc3)CC2)nc1N,24,0,/,2,-43,5
CCOC(=O)C1=C(C)NC(=S)N(C=O)C1c1ccccc1 (configuration not stated),16,1,7,-20,-37,1
O=c1[nH]ncc(N2CCCC2)c1Cl,-11,2,/,-7,-19,81*
CC(=O)CC(=O)Nc1ccc2ccccc2c1,-6,/,/,-1,-45,-5
Cc1cccc(N2CCN(c3ccc(NC(=O)/C=C(/C(=O)O)c4ccccc4)cc3)CC2)c1,52*,-2,0,19,-10,14
Cc1ccc(NC(=O)c2ccc3c(c2)nnn3C)cc1,-7,-5,0,-6,-10,-5
COC(=O)CSc1ncnc2c1sc1nc(-c3ccco3)c3c(c12)CC(C)(C)OC3,76*,1,/,/,-61,/
O=C(COc1ccccc1Cl)c1ccc[nH]1,50,1,-7,35,-5,33*
Cn1c(=O)c2sccc2n(Cc2ccccc2)c1=O,/,/,-34,/,/,/
